Legend:
Assay in all cases: phenotypically active (imaging signature differs from DMSO and reproducible) at any of 0.3-9 uM (binary (1 = active, 0 = inactive)); higher = active
Settings in all cases: treatment time: 24 h
A549-ACTB-RAB5A = tested on: A549-ACTB-RAB5A
How it was run: (§1)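 Two criteria together defined phenotypic activity: deviation and reproducibility. Deviation meant ≥3 of 4 wells beyond the 95th percentile of Euclidean distances in solvent control wells, and reproducibility meant a median replicate Pearson correlation above the 95th percentile of non-replicates. Wells had been treated for 24 h at 0.3, 1, 3 or 9 µM in fifteen gene-edited A549, HepG2 and WPMY1 reporter lines before live imaging.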

A549-CANX-COX4 = tested on: A549-CANX-COX4
How it was run: as §1

A549-GM130-SQSTM1 = tested on: A549-GM130-SQSTM1
How it was run: as §1

A549-TP53BP1-CLTA = tested on: A549-TP53BP1-CLTA
How it was run: as §1

A549-TUBA1B-RELA = tested on: A549-TUBA1B-RELA
How it was run: as §1

HepG2-ACTB-RAB5A = tested on: HepG2-ACTB-RAB5A
How it was run: as §1

HepG2-CANX-COX4 = tested on: HepG2-CANX-COX4
How it was run: as §1

HepG2-GM130-SQSTM1 = tested on: HepG2-GM130-SQSTM1
How it was run: as §1

HepG2-TP53BP1-CLTA = tested on: HepG2-TP53BP1-CLTA
How it was run: as §1

HepG2-TUBA1B-RELA = tested on: HepG2-TUBA1B-RELA
How it was run: as §1

WPMY1-ACTB-RAB5A = tested on: WPMY1-ACTB-RAB5A
How it was run: as §1

WPMY1-CANX-COX4 = tested on: WPMY1-CANX-COX4
How it was run: as §1

WPMY1-GM130-SQSTM1 = tested on: WPMY1-GM130-SQSTM1
How it was run: as §1

WPMY1-TP53BP1-CLTA = tested on: WPMY1-TP53BP1-CLTA
How it was run: as §1

WPMY1-TUBA1B-RELA = tested on: WPMY1-TUBA1B-RELA
How it was run: as §1

Measured: phenotypically active

CCN(CC)CCNC(=O)c1cc(Cl)c(N)cc1OC [metoclopramide]
inactive: A549-ACTB-RAB5A 0 | A549-CANX-COX4 0 | A549-GM130-SQSTM1 0 | A549-TP53BP1-CLTA 0 | A549-TUBA1B-RELA 0 | HepG2-ACTB-RAB5A 0 | HepG2-CANX-COX4 0 | HepG2-GM130-SQSTM1 0 | HepG2-TP53BP1-CLTA 0 | HepG2-TUBA1B-RELA 0 | WPMY1-ACTB-RAB5A 0 | WPMY1-CANX-COX4 0 | WPMY1-GM130-SQSTM1 0 | WPMY1-TP53BP1-CLTA 0 | WPMY1-TUBA1B-RELA 0

O=c1[nH]cnc2[nH]ncc12 [Allopurinol]
inactive: A549-ACTB-RAB5A 0 | A549-CANX-COX4 0 | A549-GM130-SQSTM1 0 | A549-TP53BP1-CLTA 0 | A549-TUBA1B-RELA 0 | HepG2-ACTB-RAB5A 0 | HepG2-CANX-COX4 0 | HepG2-GM130-SQSTM1 0 | HepG2-TP53BP1-CLTA 0 | HepG2-TUBA1B-RELA 0 | WPMY1-ACTB-RAB5A 0 | WPMY1-CANX-COX4 0 | WPMY1-GM130-SQSTM1 0 | WPMY1-TP53BP1-CLTA 0 | WPMY1-TUBA1B-RELA 0

O=C1N[C@@H]2[C@@H](O)[C@@H](O)[C@H](O)[C@@H](CO)N2C1=O [Kifunensine]
inactive: A549-ACTB-RAB5A 0 | A549-CANX-COX4 0 | A549-GM130-SQSTM1 0 | A549-TP53BP1-CLTA 0 | A549-TUBA1B-RELA 0 | HepG2-ACTB-RAB5A 0 | HepG2-CANX-COX4 0 | HepG2-GM130-SQSTM1 0 | HepG2-TP53BP1-CLTA 0 | HepG2-TUBA1B-RELA 0 | WPMY1-ACTB-RAB5A 0 | WPMY1-CANX-COX4 0 | WPMY1-GM130-SQSTM1 0 | WPMY1-TP53BP1-CLTA 0 | WPMY1-TUBA1B-RELA 0

CCOCCn1c(N2CCCN(C)CC2)nc2ccccc21 [emedastine]
inactive: A549-ACTB-RAB5A 0 | A549-CANX-COX4 0 | A549-GM130-SQSTM1 0 | A549-TP53BP1-CLTA 0 | A549-TUBA1B-RELA 0 | HepG2-ACTB-RAB5A 0 | HepG2-CANX-COX4 0 | HepG2-GM130-SQSTM1 0 | HepG2-TP53BP1-CLTA 0 | HepG2-TUBA1B-RELA 0 | WPMY1-ACTB-RAB5A 0 | WPMY1-CANX-COX4 0 | WPMY1-GM130-SQSTM1 0 | WPMY1-TP53BP1-CLTA 0 | WPMY1-TUBA1B-RELA 0

COc1ccc(Cl)cc1C(=O)NCCc1ccc(S(=O)(=O)NC(=O)NC2CCCCC2)cc1 [glyburide]
inactive: A549-ACTB-RAB5A 0 | A549-CANX-COX4 0 | A549-GM130-SQSTM1 0 | A549-TP53BP1-CLTA 0 | A549-TUBA1B-RELA 0 | HepG2-ACTB-RAB5A 0 | HepG2-CANX-COX4 0 | HepG2-GM130-SQSTM1 0 | HepG2-TP53BP1-CLTA 0 | HepG2-TUBA1B-RELA 0 | WPMY1-ACTB-RAB5A 0 | WPMY1-CANX-COX4 0 | WPMY1-GM130-SQSTM1 0 | WPMY1-TP53BP1-CLTA 0 | WPMY1-TUBA1B-RELA 0

CNC[C@H](O)c1ccc(O)c(O)c1 [epinephrine]
inactive: A549-ACTB-RAB5A 0 | A549-CANX-COX4 0 | A549-GM130-SQSTM1 0 | A549-TP53BP1-CLTA 0 | A549-TUBA1B-RELA 0 | HepG2-ACTB-RAB5A 0 | HepG2-CANX-COX4 0 | HepG2-GM130-SQSTM1 0 | HepG2-TP53BP1-CLTA 0 | HepG2-TUBA1B-RELA 0 | WPMY1-ACTB-RAB5A 0 | WPMY1-CANX-COX4 0 | WPMY1-GM130-SQSTM1 0 | WPMY1-TP53BP1-CLTA 0 | WPMY1-TUBA1B-RELA 0

CC(C)(C#N)c1cc(Cn2cncn2)cc(C(C)(C)C#N)c1 [Anastrozole]
inactive: A549-ACTB-RAB5A 0 | A549-CANX-COX4 0 | A549-GM130-SQSTM1 0 | A549-TP53BP1-CLTA 0 | A549-TUBA1B-RELA 0 | HepG2-ACTB-RAB5A 0 | HepG2-CANX-COX4 0 | HepG2-GM130-SQSTM1 0 | HepG2-TP53BP1-CLTA 0 | HepG2-TUBA1B-RELA 0 | WPMY1-ACTB-RAB5A 0 | WPMY1-CANX-COX4 0 | WPMY1-GM130-SQSTM1 0 | WPMY1-TP53BP1-CLTA 0 | WPMY1-TUBA1B-RELA 0

CC[C@H]1OC(=O)[C@H](C)[C@@H](O[C@H]2C[C@@](C)(OC)[C@@H](O)[C@H](C)O2)[C@H](C)[C@@H](O[C@@H]2O[C@H](C)C[C@H](N(C)C)[C@H]2O)[C@](C)(O)C[C@@H](C)C(=O)[C@H](C)[C@@H](O)[C@]1(C)O [Erythromycin]
inactive: A549-ACTB-RAB5A 0 | A549-CANX-COX4 0 | A549-GM130-SQSTM1 0 | A549-TP53BP1-CLTA 0 | A549-TUBA1B-RELA 0 | HepG2-ACTB-RAB5A 0 | HepG2-CANX-COX4 0 | HepG2-GM130-SQSTM1 0 | HepG2-TP53BP1-CLTA 0 | HepG2-TUBA1B-RELA 0 | WPMY1-ACTB-RAB5A 0 | WPMY1-CANX-COX4 0 | WPMY1-GM130-SQSTM1 0 | WPMY1-TP53BP1-CLTA 0 | WPMY1-TUBA1B-RELA 0

CN(C)CCc1c[nH]c2ccc(Cn3cncn3)cc12 [rizatriptan]
inactive: A549-ACTB-RAB5A 0 | A549-CANX-COX4 0 | A549-GM130-SQSTM1 0 | A549-TP53BP1-CLTA 0 | A549-TUBA1B-RELA 0 | HepG2-ACTB-RAB5A 0 | HepG2-CANX-COX4 0 | HepG2-GM130-SQSTM1 0 | HepG2-TP53BP1-CLTA 0 | HepG2-TUBA1B-RELA 0 | WPMY1-ACTB-RAB5A 0 | WPMY1-CANX-COX4 0 | WPMY1-GM130-SQSTM1 0 | WPMY1-TP53BP1-CLTA 0 | WPMY1-TUBA1B-RELA 0

CC(=O)[C@H]1CC[C@H]2[C@@H]3C=CC4=CC(=O)CC[C@@]4(C)[C@@H]3CC[C@]12C [dydrogesterone]
inactive: A549-ACTB-RAB5A 0 | A549-CANX-COX4 0 | A549-GM130-SQSTM1 0 | A549-TP53BP1-CLTA 0 | A549-TUBA1B-RELA 0 | HepG2-ACTB-RAB5A 0 | HepG2-CANX-COX4 0 | HepG2-GM130-SQSTM1 0 | HepG2-TP53BP1-CLTA 0 | HepG2-TUBA1B-RELA 0 | WPMY1-ACTB-RAB5A 0 | WPMY1-CANX-COX4 0 | WPMY1-GM130-SQSTM1 0 | WPMY1-TP53BP1-CLTA 0 | WPMY1-TUBA1B-RELA 0

CC(=O)NCCCS(=O)(=O)O [acamprosate]
inactive: A549-ACTB-RAB5A 0 | A549-CANX-COX4 0 | A549-GM130-SQSTM1 0 | A549-TP53BP1-CLTA 0 | A549-TUBA1B-RELA 0 | HepG2-ACTB-RAB5A 0 | HepG2-CANX-COX4 0 | HepG2-GM130-SQSTM1 0 | HepG2-TP53BP1-CLTA 0 | HepG2-TUBA1B-RELA 0 | WPMY1-ACTB-RAB5A 0 | WPMY1-CANX-COX4 0 | WPMY1-GM130-SQSTM1 0 | WPMY1-TP53BP1-CLTA 0 | WPMY1-TUBA1B-RELA 0

Reference: the supplement of paper PMC7411054
